{"source": "the OligoGym collection", "data": [{"target": "RNF167", "experiment": "pooled miR-30 sensor sort-seq; sequence = guide strand", "conditions": "shRNA", "values": [{"sequence": "TTCCTCTTGGTCTTCGTCCCCA", "sensor-assay potency score (higher = more potent)": -0.474}, {"sequence": "AAGACTGACCCATTGACCGGGG", "sensor-assay potency score (higher = more potent)": -0.25}, {"sequence": "TACAACGAGCTATCATTACTGC", "sensor-assay potency score (higher = more potent)": -0.205}, {"sequence": "TCACATTGTGTACTACAGCGGC", "sensor-assay potency score (higher = more potent)": -0.461}, {"sequence": "ATGTGTAGGAATCTGTTTCAGT", "sensor-assay potency score (higher = more potent)": -0.804}, {"sequence": "TTCCGGGTCTGAGTGAGCCAGG", "sensor-assay potency score (higher = more potent)": -1.12}, {"sequence": "TTGTGTACTACAGCGGCACCAT", "sensor-assay potency score (higher = more potent)": -0.0886}, {"sequence": "TTGGTAAGTCGATTCCGCTGGA", "sensor-assay potency score (higher = more potent)": 0.395}, {"sequence": "TTCCTCACTATTCCACACCATG", "sensor-assay potency score (higher = more potent)": -1.35}, {"sequence": "TACTCGGAGCTTCTCTCCCCAA", "sensor-assay potency score (higher = more potent)": -1.19}, {"sequence": "TTTGGTAAGTCGATTCCGCTGG", "sensor-assay potency score (higher = more potent)": 0.435}]}, {"target": "RNF170", "experiment": "pooled miR-30 sensor sort-seq; sequence = guide strand", "conditions": "shRNA", "values": [{"sequence": "TTAATCTAAGTAATTCTGGGGA", "sensor-assay potency score (higher = more potent)": 0.33}, {"sequence": "TATATTATCATATAGGTACCTG", "sensor-assay potency score (higher = more potent)": -0.52}, {"sequence": "TACATTAGCTCAGATATCCTAG", "sensor-assay potency score (higher = more potent)": 0.22}, {"sequence": "TAATTAATCTAAGTAATTCTGG", "sensor-assay potency score (higher = more potent)": -0.536}, {"sequence": "ATGCAATCTCAGAACATCCTGA", "sensor-assay potency score (higher = more potent)": -0.378}, {"sequence": "TAATATTAGAACTTCAAACATG", "sensor-assay potency score (higher = more potent)": -0.991}, {"sequence": "TTCCAGACAACATAGAATCAAG", "sensor-assay potency score (higher = more potent)": -0.928}, {"sequence": "TAGATCCATAATTCTCTCCATA", "sensor-assay potency score (higher = more potent)": -0.793}, {"sequence": "ATTCTCTCCATAATAGATCTGG", "sensor-assay potency score (higher = more potent)": -0.226}, {"sequence": "TAAGATAGAAAAAAGCTCCCAT", "sensor-assay potency score (higher = more potent)": 0.565}, {"sequence": "TATAACTGAATCATCATCCAGT", "sensor-assay potency score (higher = more potent)": 0.606}, {"sequence": "TTATCATATAGGTACCTGCTGA", "sensor-assay potency score (higher = more potent)": -0.705}]}, {"target": "RNF19A", "experiment": "pooled miR-30 sensor sort-seq; sequence = guide strand", "conditions": "shRNA", "values": [{"sequence": "TTTGTTGTTCTAACAACTGTGC", "sensor-assay potency score (higher = more potent)": -0.162}, {"sequence": "TCTGCTTGTACTTCCAACCTGT", "sensor-assay potency score (higher = more potent)": 0.605}, {"sequence": "TTATATAAGCAGCACATCGTGG", "sensor-assay potency score (higher = more potent)": -0.73}, {"sequence": "TTTGTGCTTTGAAACATCCTTG", "sensor-assay potency score (higher = more potent)": 0.0546}, {"sequence": "TTGGGTTGTGTCTTGCTTCTGC", "sensor-assay potency score (higher = more potent)": 0.712}, {"sequence": "TACATCTGCTTGTACTTCCAAC", "sensor-assay potency score (higher = more potent)": -0.763}, {"sequence": "TAACATAATAGGAACACCGATA", "sensor-assay potency score (higher = more potent)": -0.784}, {"sequence": "TACAGTGGTAGCAAAACTCTGT", "sensor-assay potency score (higher = more potent)": 0.121}, {"sequence": "ATTTCTTTCATACACAACCAAC", "sensor-assay potency score (higher = more potent)": -1.69}, {"sequence": "TATATTTAGAGATAAAACCTAT", "sensor-assay potency score (higher = more potent)": -0.374}, {"sequence": "TTGTCGAGCAGCATCACAGGTC", "sensor-assay potency score (higher = more potent)": 0.0826}, {"sequence": "TTTTGTAATACTTATAACCTAA", "sensor-assay potency score (higher = more potent)": -0.606}]}, {"target": "RNF219", "experiment": "pooled miR-30 sensor sort-seq; sequence = guide strand", "conditions": "shRNA", "values": [{"sequence": "TTTTGGATAAACATAAGCCTGA", "sensor-assay potency score (higher = more potent)": -0.319}, {"sequence": "TTAGCTTATCCACATCATCTTT", "sensor-assay potency score (higher = more potent)": -0.899}, {"sequence": "TAAACAATCTATTTCGTCCTCA", "sensor-assay potency score (higher = more potent)": 0.474}, {"sequence": "TTGATATAGGTCTTTGTTCTTA", "sensor-assay potency score (higher = more potent)": -0.397}, {"sequence": "TCTGTCTGAAACAAGCAGCTTG", "sensor-assay potency score (higher = more potent)": -0.169}]}]}
